These results are taken from PubChem BioAssay AID645 (SRMLSC, 2007).

Screen size: about 65,000 compounds; about 450 (0.69%) were called active.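 The calls were made as follows: active = HER2 level under 5% of the carrier-only control; inconclusive = no clear call, values can overlap the other calls; inactive = the rest.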 What follows is part of a selection rich in actives, with near analogues and random picks from the rest.

The target of this test is Receptor tyrosine-protein kinase erbB-2 (Homo sapiens) (UniProt P04626). The experiment in a line: reducers of endogenous HER2 protein levels – SKBR-3 cells, AlphaScreen, 66K library, primary screen (AID 645).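 Also: 100% = DMSO carrier and 0% = 500 nM PU-H71 HSP90 inhibitor; lower value means stronger loss of Her2 protein.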 To be noted: SKBR-3 HER2 protein level, 18-24 h, at 10 µM, active compounds read low.
Sequence of Receptor tyrosine-protein kinase erbB-2 (Homo sapiens) (P04626 whole entry, looked up): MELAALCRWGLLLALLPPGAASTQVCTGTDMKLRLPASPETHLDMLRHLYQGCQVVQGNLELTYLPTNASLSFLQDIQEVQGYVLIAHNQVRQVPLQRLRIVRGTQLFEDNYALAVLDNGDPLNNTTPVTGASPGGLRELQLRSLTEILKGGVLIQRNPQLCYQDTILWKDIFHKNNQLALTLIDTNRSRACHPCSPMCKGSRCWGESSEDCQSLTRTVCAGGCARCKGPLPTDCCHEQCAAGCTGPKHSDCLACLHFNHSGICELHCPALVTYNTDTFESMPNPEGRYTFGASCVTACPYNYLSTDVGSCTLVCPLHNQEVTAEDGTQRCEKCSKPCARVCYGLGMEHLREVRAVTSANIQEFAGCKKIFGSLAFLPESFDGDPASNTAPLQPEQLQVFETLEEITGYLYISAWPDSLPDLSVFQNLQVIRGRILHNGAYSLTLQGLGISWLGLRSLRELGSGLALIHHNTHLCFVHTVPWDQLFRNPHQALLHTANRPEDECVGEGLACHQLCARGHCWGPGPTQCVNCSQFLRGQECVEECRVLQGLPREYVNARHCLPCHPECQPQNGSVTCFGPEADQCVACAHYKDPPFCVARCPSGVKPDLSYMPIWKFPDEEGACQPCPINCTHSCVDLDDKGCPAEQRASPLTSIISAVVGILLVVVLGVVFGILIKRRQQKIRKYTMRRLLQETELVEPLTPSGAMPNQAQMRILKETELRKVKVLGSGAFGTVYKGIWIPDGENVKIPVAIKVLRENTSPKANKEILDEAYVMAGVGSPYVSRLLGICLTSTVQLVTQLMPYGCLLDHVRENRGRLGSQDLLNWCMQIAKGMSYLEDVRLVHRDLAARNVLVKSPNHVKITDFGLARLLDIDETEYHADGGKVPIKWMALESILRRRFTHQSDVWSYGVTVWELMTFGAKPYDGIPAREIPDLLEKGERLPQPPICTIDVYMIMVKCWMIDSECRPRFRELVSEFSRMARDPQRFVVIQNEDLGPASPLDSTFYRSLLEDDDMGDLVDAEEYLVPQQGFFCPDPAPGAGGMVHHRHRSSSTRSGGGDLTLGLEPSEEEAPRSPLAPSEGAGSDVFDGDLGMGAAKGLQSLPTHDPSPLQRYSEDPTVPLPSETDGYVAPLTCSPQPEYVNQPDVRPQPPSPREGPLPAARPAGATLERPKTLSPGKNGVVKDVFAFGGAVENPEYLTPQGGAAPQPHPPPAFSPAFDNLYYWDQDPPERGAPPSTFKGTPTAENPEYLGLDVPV
As to `CC1CCCC(C)N1C(=O)CN1CCN(c2nc(-c3ccc(F)cc3)cs2)CC1` (stereo not given), the HER2 level % of control was 90.1% (inactive).

Take `CC(C)Cn1c(N)c(C(=O)NCc2cccs2)c2nc3ccccc3nc21`: the HER2 level % of control was -24.2% (active). The result for `Nc1nonc1-c1noc(-c2ccc(Br)o2)n1` reads 79.9% (inactive); that for `CCCC(C)n1[nH]c(=O)c2c(C)cc(C)nc21` (stereo not given), 90.1% (inactive).

In the case of `Cn1c(=O)c2[nH]c(NCC3CCCO3)nc2n(-c2ccccc2)c1=O` (stereo not given), the HER2 level % of control was 83.7% (inactive). To `Cc1cc(OCCN2CCCC2)ccc1C(C)C` belongs 63% (inactive); to `COc1ccc2oc(C)c(NC(C)=O)c2c1`, 71.5% (inactive). For the compound `CC(C)C(=O)N1CCN(CCN=CC2=C(O)CC(c3ccco3)CC2=O)CC1` (stereo not given), the HER2 level % of control is 116% (inactive). The result for `CCN1C(=O)/C(=C2\SC(N3CCCCC3)=NC2=O)c2ccccc21` reads 121% (inactive); that for `Cn1c(SCC(=O)Nc2cccc(O)c2)nnc1-c1ccc(S(=O)(=O)N2CCOCC2)cc1`, 100% (inactive). The result for `CCOc1ccc(NCCC(=O)c2ccc3c(c2)OCO3)cc1` reads 95.7% (inactive); that for `Cc1nc(C)c2c(c1C(F)(F)F)-c1ccccc1C2(F)F`, 78.7% (inactive). As to `CCC(=O)c1cc2c(cc1NC(=O)c1cccs1)OCCO2`, the HER2 level % of control was 102% (inactive).

Take `Cc1nnc(NC2=NCCCCC2)o1`: the HER2 level % of control was 106% (inactive). `CCC(c1nnnn1Cc1ccccc1)N(Cc1cc2cc(OC)ccc2[nH]c1=O)CC1CCCO1` (stereo not given): the HER2 level % of control was 117% (inactive). The result for `CCC(c1nnnn1Cc1ccco1)N(CCc1ccccc1)Cc1cc2ccc(OC)cc2[nH]c1=O` (stereo not given) reads 76.1% (inactive).

In the case of `O=C(NCc1ccco1)C1CCCN(S(=O)(=O)c2cnc[nH]2)C1` (stereo not given), the HER2 level % of control was 105% (inactive). Consider `CC1(C)CC(=O)NC=C(c2ccccc2)C1`, for which the HER2 level % of control was -32.3% (active).

Turning to `O=C(c1ccc2c(c1)N(Cc1ccc(F)cc1)C(=O)CS2)N1CCOCC1`, the HER2 level % of control was 98.6% (inactive).

Regarding `CCC(=NC1CC(C)(C)NC(C)(C)C1)C1=C(O)CC(C)(C)CC1=O`, the HER2 level % of control was 76% (inactive). Turning to `C=CCn1c(N)c(C(=O)OCC(C)C)c2nc3ccccc3nc21`, the HER2 level % of control was 86% (inactive).

For the compound `CCOc1ccc(OCc2ccc(C(=O)Nc3cccc(C)n3)o2)cc1`, the HER2 level % of control was 68.1% (inactive). On to `COc1ccc(NC(C)=O)cc1NC(=O)CN1CCN(C2c3ccccc3-c3ccccc32)CC1`, for which the HER2 level % of control was 71.4% (inactive). To `CCOC(=O)C1CCCN(C(=O)c2sc3nc(C)nc(N4CCOCC4)c3c2C)C1` (stereo not given) belongs 87.2% (inactive). To `Cc1sc2c(c1C)c(=O)n(-c1ccccc1)c1nncn21` belongs 86.7% (inactive). To `COc1ccc(OCC(=O)OCCN(C)C)cc1` belongs 117% (inactive); to `CCc1c(O)nc(SCC(=O)N2CCCCC2)n(-c2ccccc2C)c1=O`, 114% (inactive).

`CCOc1ccccc1N=C1NC(=O)CS1`: the HER2 level % of control is 88.8% (inactive).

For the compound `CN(C)CCNC(=O)C(C(=O)c1ccccc1)n1ccccc1=O` (stereo not given), the HER2 level % of control was 99.7% (inactive).

As for `Cc1nc2ccc(S(=O)(=O)NC(C(=O)N3CCCCCC3)C(C)C)cc2s1` (stereo not given), the HER2 level % of control is 82.8% (inactive). As to `COc1cc(NS(=O)(=O)c2ccc(NC(C)=O)cc2)cc(OC)c1`, the HER2 level % of control was 90.4% (inactive). The result for `Cc1ccc(S(=O)(=O)N2CCC(C(=O)N[C@@H](C)C(=O)NCc3ccccc3)CC2)cc1` reads 102% (inactive). To `COc1ccc(-c2cc3n(n2)CCc2nc4ccccc4n2-3)cc1` belongs 74.2% (inactive). For `Cc1nnc(SCC(=O)NCc2cccs2)[nH]c1=O`, the HER2 level % of control was 87.7% (inactive). `CCn1c(SCC(=O)NCC2CCCO2)nc2cc(S(=O)(=O)N3CCCCC3)ccc21` (stereo not given): the HER2 level % of control was -27.6% (active).

Turning to `c1ccc2cc3[nH]c(CN4CCCCC4)nc3cc2c1`, the HER2 level % of control is 96.1% (inactive). `O=C(NCc1cccs1)c1ccc2c(c1)ncn2C1CCCC1`: the HER2 level % of control is 121% (inactive).

Take `Cc1nc2cc(S(=O)(=O)C(F)(F)F)ccc2s1`: the HER2 level % of control was -17.7% (active). To `Cc1cc(C)nc(NC(=O)C(C)N2C(=O)c3ccccc3C2=O)n1` (stereo not given) belongs 89.5% (inactive). To `CCN1CCc2c(C#N)c(NCc3ccccc3)nc(NCCO)c2C1` belongs 94.1% (inactive). As for `O=C1c2ccccc2C(=O)N1CCc1nn[nH]n1`, the HER2 level % of control is 90.3% (inactive). To `N#CC1=C(SCc2ccccc2)NC(=O)C(C#N)C12CCCC2` (stereo not given) belongs 88.2% (inactive); to `CCOC(=O)c1c(C)n(C)c2ccc(OC)c(NC(=O)CN3CCC4(CC3)OCCO4)c12`, 34.4% (inactive). For `C/C(=C\C(=O)c1ccccc1)Nc1cccc(O)c1`, the HER2 level % of control is 58.9% (inactive).

Turning to `CCOC(=O)CNC(=O)CN1C(=O)CCSc2ccccc21`, the HER2 level % of control was 106% (inactive).

In the case of `COC(=O)CN(c1nc(C)c(Cl)c(OC)n1)S(=O)(=O)c1ccc(C)cc1`, the HER2 level % of control was 103% (inactive). Take `CCCc1[nH]nc2c1C(c1ccc(OC)c(Cn3nc(C)c(Br)c3C)c1)C(C#N)=C(N)O2` (stereo not given): the HER2 level % of control was -20.4% (active). The result for `COC(=O)Nc1c(C)n(C)n(-c2ccccc2)c1=O` reads 89.1% (inactive). As for `O=C(Cn1c(-c2ccccn2)nc2ccccc21)NCCN1CCOCC1`, the HER2 level % of control was 79.8% (inactive). Regarding `OC1CN=C2Sc3ccccc3N2C1` (stereo not given), the HER2 level % of control is 119% (inactive). To `CCCCN(CC)CCCNC(=O)CS(=O)(=O)Cc1nc(-c2cccc(OC)c2)oc1C` belongs 80.5% (inactive). As for `Clc1cccc(Cl)c1Cn1nnc(-c2cccs2)n1`, the HER2 level % of control was 89.2% (inactive). Regarding `COCCNCCOCCOc1cccc(OC)c1`, the HER2 level % of control was 102% (inactive). `CCN(CC)CCCN1C(=O)C(=O)/C(=C(/O)c2c(C)nc3ccccn23)C1c1ccc(C)o1` (stereo not given): the HER2 level % of control is 90.1% (inactive).

`COc1ccccc1NC(=O)C1=C(C)NC2=C(C(=O)CCC2)C1c1ccc(C)o1` (stereo not given): the HER2 level % of control was 90.6% (inactive). For `CCCCc1nccn1CCn1ccnc1CCCC`, the HER2 level % of control was 106% (inactive).

In the case of `Brc1ccc(OCCn2ccnc2)cc1`, the HER2 level % of control is 109% (inactive). For `COc1ccccc1N1CCN(Cc2nnnn2CCc2ccccc2)CC1`, the HER2 level % of control is 102% (inactive).

For the compound `COC(=O)C1C(=O)c2c([nH]c(C(=O)OCCSC)c2C)CC1C` (stereo not given), the HER2 level % of control was 99.8% (inactive). To `CCCCNC(=O)c1c[nH]c2ccc(S(=O)(=O)Nc3ccc(OCC)cc3)cc2c1=O` belongs 54.9% (inactive).
